Source: PubChem BioAssay
Gli-Sufu block: blocks Gli-Sufu signaling in a luciferase reporter; inhibition, % at 5 µM; 340,000 tested, 0.74% active; Sufu-KO-LIGHT fibroblasts, Gli luciferase reporter luminescence; AID 588413;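 active = inhibition above about 55%, limit read from the data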
SMARCA2 activ: SMARCA2 function activation, primary screen; MG213 cells, MMTV-luciferase reporter, dexamethasone, overnight; activation, % at 9.1 µM; 370,000 tested, 1% active; AID 652017; in the data active = activation above about 7.8%
COUP-TFII inh: inhibitors of human COUP-TFII (NR2F2); P24468; HEK293T NGFI-A luciferase reporter, luminescence; inhibition, % at 8.6 µM; 370,000 tested, 0.7% active; AID 686940;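 active = inhibition above a per-plate cutoff, mean inhibition of test wells between control levels plus 3 SD, cut at about 38% in these data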;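 also: cells cotransfected with COUP-TFII expression vector driving the NGFI-A reporter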
Target sequence (P24468 whole entry, looked up): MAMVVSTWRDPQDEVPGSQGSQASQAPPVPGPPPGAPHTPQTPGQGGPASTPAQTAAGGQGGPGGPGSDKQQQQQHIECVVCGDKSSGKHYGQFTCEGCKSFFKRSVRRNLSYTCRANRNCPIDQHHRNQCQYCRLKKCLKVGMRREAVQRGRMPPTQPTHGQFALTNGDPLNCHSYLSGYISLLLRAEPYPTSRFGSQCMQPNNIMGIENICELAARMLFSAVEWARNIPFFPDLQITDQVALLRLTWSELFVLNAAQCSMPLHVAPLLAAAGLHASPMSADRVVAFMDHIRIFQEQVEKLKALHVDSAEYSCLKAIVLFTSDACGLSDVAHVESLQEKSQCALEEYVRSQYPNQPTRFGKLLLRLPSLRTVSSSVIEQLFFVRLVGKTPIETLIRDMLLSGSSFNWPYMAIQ
GalR3 antagonist: human GalR3 antagonism. inhibition, % at 3 µM. AID 651719. HEK293 GalR3-CNG cAMP membrane potential fluorescence; galR3 body fused to GalR1 C-terminus. O60755. 360,000 tested, 0.44% active;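 active = inhibition above the screen-wide average plus 3 SD, cut at about 13% in these data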;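 also: forskolin and galanin both at EC90 stimulate the cells; cAMP rise reported by CNG channel membrane potential dye signal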
H9c2 protect: modulators protecting cardiomyocytes from myocardial damage; 360,000 tested, 0.63% active; protection from H2O2 cell death, % at 20 µM; H9c2 cardiomyocytes, H2O2 injury protection, ATPLite, 2 h; AID 588492;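 active = compounds giving at least 50% protection of heart cells from peroxide-induced death in the single-dose screen, raw or plate-pattern-corrected value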
FXN GAA850 act: frataxin GAA850 promoter activation; 360,000 tested, 0.56% active; HEK293 lucGAA850 FXN promoter luciferase reporter, 24 h; percent of 10 µM SAHA response; activation, % at 6 µM;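 active = activation above the average of all compounds screened plus 3 SD, cutoff fixed separately per campaign, cut at about 7.5% in these data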
GalR3 antag conf: GalR3 (human) antagonism, confirmation; shares compounds with GalR3 antagonist; 1,600 tested, 59% active; inhibition, % at 3 µM; AID 652245; HEK293 GalR3 CNG cAMP biosensor, membrane potential fluorescence; galR3 fused to GalR1 carboxy tail; challenged with forskolin and galanin at EC90;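 active = inhibition above the primary screen's cutoff, the mean inhibition of all screened compounds plus 3 SD, cut at about 13% in these data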
CNG parental: parental cell agonism counter-screen for GalR3 antagonists; shares compounds with GalR3 antagonist; HEK293-CNG parental cells, cAMP membrane potential fluorescence; normalised: DMSO wells 0%, forskolin wells 100%; activation, % at 3 µM; 1,600 tested, 10% active; AID 652268; in the data active = activation above about 1.3%
SMARCA2 act conf: confirmation of SMARCA2 (BRM) function activators | MG213 cells, MMTV-luciferase with dexamethasone, luminescence, overnight; MG213 cells expressing E1A, Rb sequestered; DMSO wells 0%, reference activator 100% | 3,500 tested, 30% active | AID 652260 | shares compounds with SMARCA2 activ | activation, % at 9.1 µM;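 active = activation above its plate's cutoff, the mean activation of tested wells plus 3 SD, cut at about 7.9% in these data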
GAL4-VP16 Luc: activates GAL4-VP16 luciferase, flagging SMARCA2 activator hits | shares compounds with SMARCA2 activ | HEK293 GAL4-VP16 pG5luc reporter, luciferase luminescence; scaled: DMSO wells 0%, SAHA wells 100% | activation, % at 9.1 µM | 3,500 tested, 41% active;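 active = activation above the solvent-only control well mean plus 3 SD, averaged across control plates, cut at about 5.2% in these data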
Gal4-VP16 ctr: VP16 inhibition counter-screen for COUP-TFII; 2,500 tested, 25% active; inhibition, % at 8.5 µM; HEK293 Gal4-VP16 luciferase reporter, luminescence; shares compounds with COUP-TFII inh; in the data active = inhibition above about 13%
COUP-TFII conf: COUP-TFII (NR2F2) inhibition, confirmation assay; shares compounds with COUP-TFII inh; HEK293 NGFI-A luciferase reporter, luminescence; inhibition, % at 8.5 µM; 2,500 tested, 45% active; AID 687008;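 active = mean inhibition over three repeats above a set limit taken from the earlier primary screen, cut at about 38% in these data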
Numbers stand for hits; i = inactive; nt = not tested or not shown. In the library only some 3.4% were active in any assay of this set; here they are far more common.

SMILES | Gli-Sufu block | SMARCA2 activ | COUP-TFII inh | GalR3 antagonist | H9c2 protect | FXN GAA850 act | others
CCCCC1(CCC)C(=O)NC(=S)NC1=O | i | i | i | i | i | i
COc1cccc(OCc2cc(C(=O)N3C[C@H]4C[C@@H](C3)c3cccc(=O)n3C4)no2)c1 | i | i | i | i | i | i
COC(=O)C1=C(c2ccc(Cl)c(C(F)(F)F)c2)C[C@@H]2CC[C@H]1N2C(=O)NCc1cc(C)oc1C(F)(F)F | i | i | i | i | i | i
Cc1cc(C=C2C(=O)NC(=O)NC2=O)c(C)n1-c1ccc2c(c1)OCO2 | i | i | i | i | i | i
COc1ccc(CNCCc2c(C)[nH]c3ccc(OC(F)(F)F)cc23)c(OC)c1 | 57 | i | 51 | 24 | i | i | GalR3 antag conf=90;CNG parental=i;Gal4-VP16 ctr=i;COUP-TFII conf=45
CCn1c(C)c(C(=O)O)c2cc(OC)ccc21 | i | i | i | 13 | i | i | GalR3 antag conf=i;CNG parental=i
CC1OC(OC2C=C3CCC4C(CCC5(C)C(c6ccc(=O)oc6)CCC45O)C3(C)CC2)C(O)C(OC2OC(CO)C(O)C(O)C2O)C1O (stereo not drawn) | i | i | 78 | 14 | i | i | GalR3 antag conf=39;CNG parental=4.1;Gal4-VP16 ctr=54;COUP-TFII conf=80
c1ccc(N2C3C4CC(C5CCCC54)C32)cc1 (stereo not drawn) | i | i | i | i | i | i
CCOC(=O)Cc1csc(NC(=O)c2c(O)c3ccccc3n(CCC(C)C)c2=O)n1 | i | i | i | i | i | i
CN(C(=O)Oc1cccc2ccccc12)C1C=CCC1 (stereo not drawn) | i | 9.9 | i | i | i | i | SMARCA2 act conf=i;GAL4-VP16 Luc=i
CC12CCC3C(CCC4(O)CC(O)CCC34C=O)C1(O)CCC2C1=CC(=O)OC1 (stereo not drawn) | i | i | 71 | 18 | i | i | GalR3 antag conf=47;CNG parental=4.2;Gal4-VP16 ctr=24;COUP-TFII conf=64
N#Cc1ccc(NC(=S)N2Cc3cc(Br)ccc3-n3nncc3C2)cc1 | nt | i | i | i | nt | nt
O=c1[nH]sc2cc(F)ccc12 | i | 13 | i | i | i | i | SMARCA2 act conf=11;GAL4-VP16 Luc=i
COC1=CC(=O)[C@]2(C=C1OC)OC[C@@H]1Oc3c(ccc4c3C=CC(C)(C)O4)C(=O)[C@@H]12 | 85 | i | 73 | 41 | nt | nt | GalR3 antag conf=98;CNG parental=i
O=C1NC(=O)C(Cc2ccccc2)(Cc2ccccc2)C(=O)N1 | i | i | i | i | i | i
O=C1c2ccccc2-c2cccc3cccc1c23 | i | 8.6 | i | nt | i | i | SMARCA2 act conf=9.5;GAL4-VP16 Luc=i
CN(C)C(=O)Oc1cccc2c(OC(=O)N(C)C)cccc12 | i | i | i | i | i | i
Cc1ccc2c(c1)NP(=S)(Oc1ccccc1)N2 (stereo not drawn) | i | 10 | i | i | i | i | SMARCA2 act conf=i;GAL4-VP16 Luc=i
C[C@H]1[C@@H](c2ccccc2)O[C@@H](c2ccccc2Br)N1C | i | i | i | i | i | i
O=C(c1ccc(Cl)cc1)C1CCCN(Cc2ccc3ncccc3c2)C1 (stereo not drawn) | i | i | i | i | i | i
O=C(NC1CN2CCC1CC2)c1cc(-c2ccc(Cl)cc2)nc2ccccc12 (stereo not drawn) | nt | 11 | i | nt | nt | nt | SMARCA2 act conf=i;GAL4-VP16 Luc=i
O=C1c2ccccc2-c2cc3ccccc3cc21 | i | i | i | i | i | i
